High-throughput results deposited in PubChem by several laboratories.
Sampled rows, rich in hits. Any-hit rate of the full collection: about 3.2%.
A3A deaminase: inhibitors of human APOBEC3A DNA deaminase; P31941; recombinant A3A, FAM/TAMRA ssDNA deamination fluorescence; inhibition, % at 20 µM; hit rate 0.41% among 330,000; AID 493011;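 active = at least 40% inhibition at 20 µM here, with at most 30% in a related deaminase screen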
NTR1 agonist: agonists of human neurotensin receptor NTR1; P30989; NTR1-U2OS beta-arrestin-GFP spot imaging, agonist mode; activation, % at 20 µM; hit rate 0.17% among 330,000; AID 493036;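 active = activation at or above 40% of the spot to cytoplasm intensity ratio, with at least 20 cells analyzed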
AHR activator: activates the human aryl hydrocarbon receptor; AHR-responsive luciferase reporter cells, luminescence; activation, % at 5 µM; hit rate 2.5% among 320,000; AID 2796; in the data active = activation above about 47%
APOBEC3G inh: APOBEC3G (human) deaminase inhibition. recombinant A3G, ssDNA deamination FAM/TAMRA fluorescence. inhibition, % at 20 µM. hit rate 0.28% among 330,000. AID 493012;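 active = inhibition of at least 40% at 20 µM, with no more than 30% in the related APOBEC3A deaminase screen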
Target sequence (Q9HC16 whole entry, looked up): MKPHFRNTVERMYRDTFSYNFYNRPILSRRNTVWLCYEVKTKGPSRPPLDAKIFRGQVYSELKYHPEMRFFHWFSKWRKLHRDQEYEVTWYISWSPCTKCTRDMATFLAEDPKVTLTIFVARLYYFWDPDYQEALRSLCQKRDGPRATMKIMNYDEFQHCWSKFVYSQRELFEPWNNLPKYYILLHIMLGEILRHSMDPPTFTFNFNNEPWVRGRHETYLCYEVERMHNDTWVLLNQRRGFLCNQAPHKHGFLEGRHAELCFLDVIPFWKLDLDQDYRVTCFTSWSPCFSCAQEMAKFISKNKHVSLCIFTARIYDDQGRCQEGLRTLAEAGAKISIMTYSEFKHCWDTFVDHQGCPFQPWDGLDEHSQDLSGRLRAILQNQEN
A3G conf: confirmation of human APOBEC3G DNA deaminase inhibitors. shares compounds with APOBEC3G inh. recombinant A3G ssDNA deaminase, UDG/FAM-TAMRA fluorescence. inhibition, % at 20 µM. hit rate 72% among 890;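 active = inhibition reaching a set limit in any replicate at 20 µM, the limit being 80% of the first screen's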
UDG A3G counter: inhibits E. coli UDG, flagging false APOBEC3G inhibitors; 710 tested, under 10 active; inhibition, % at 20 µM; UDG counterscreen, FAM/TAMRA oligo fluorescence; shares compounds with APOBEC3G inh; AID 504715;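 active = compounds giving 40% or more inhibition at 20 µM in any one of the three replicates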;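 note: inhibitors lower the FAM signal released by uracil excision and alkaline cleavage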
NTR1 ag conf: NTR1 (human) agonism, confirmed. activation, % at 20 µM. NTR1-U2OS beta-arrestin-GFP translocation imaging. shares compounds with NTR1 agonist. hit rate 38% among 480;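 active = mean activation at 20 µM of at least 40%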
Of the large screens only hits and unclear results are named; the others gave an inactive call (follow-up assays come after a bar, where shown).

O=C1CC(N2CCC(n3c(=O)[nH]c4ccccc43)CC2)C(=O)N1c1ccc(F)cc1 (configuration not stated)	none
Cc1ccc(C(=O)N[C@@H](C)CN2C3=NC[C@H](Cc4ccccc4)N3C[C@H]2Cc2ccc(O)cc2)cc1Br	NTR1 agonist 52 | NTR1 ag conf inactive
COc1ccc(Oc2cc(NC(=O)c3nn(C)cc3[N+](=O)[O-])cc([N+](=O)[O-])c2)cc1	NTR1 agonist 61 | NTR1 ag conf 67
CCN(CC)c1ccc(C=C2C(=O)NC(=S)NC2=O)cc1	NTR1 agonist 71 | NTR1 ag conf 95
CN(C)c1ccc(/C=C/[N+](=O)[O-])cc1	none
OCCOCCO	none
Cc1cc(C)cc(N2C(=O)NC(=O)/C(=C/c3cccn3-c3ccc(Cl)cc3)C2=O)c1	NTR1 agonist 44 | NTR1 ag conf 61
NC(N)=N/N=C/c1ccc(N(c2ccccc2)c2ccccc2)cc1	NTR1 agonist 64 | NTR1 ag conf inactive
CN1C(=O)C(=Cc2ccc(Sc3ccccc3)o2)C(=O)N(C)C1=O	none
O=C1NC(=O)N(Cc2ccc(F)cc2)C(=O)/C1=C/c1cccs1	NTR1 agonist 53 | NTR1 ag conf 45
CCCCn1c(=O)c(C(=O)NCc2ccccc2Cl)c(O)c2ccccc21	none
ClC1=C(Cl)C2(Cl)C3C(Cl)C=CC3C1(Cl)C2(Cl)Cl (configuration not stated)	none
Cc1cccc(N2C(=O)NC(=O)/C(=C/c3ccc([N+](=O)[O-])o3)C2=O)c1	none (no result: A3A deaminase, NTR1 agonist, APOBEC3G inh)
O=C1NC(=O)C(=Cc2ccc(Sc3ccccc3)o2)C(=O)N1	NTR1 agonist 49 | NTR1 ag conf 90
Cc1ccc(C(=O)N[C@@H](C)CN2C3=NC[C@@H](Cc4ccccc4)N3C[C@H]2Cc2ccc(O)cc2)cc1Br	none
c1cncc(C2Nc3cccc4cccc(c34)N2)c1	APOBEC3G inh 45 | A3G conf 64
COc1ccc(NC(=O)c2cn(CCC#N)nc2-c2cccc([N+](=O)[O-])c2)cc1	none
CC1CCC(C(C)C)C(OC(=O)Cn2c(COc3ccccc3)[n+](C)c3ccccc32)C1 (configuration not stated)	NTR1 agonist 59 | NTR1 ag conf 68
CCOS(C)(=O)=O	none
CC12CCCCC1N(O)CN2O (configuration not stated)	none
O=C1NC(=O)C(=Cc2cn(CCOc3ccc4c(c3)OCO4)c3ccccc23)C(=O)N1	NTR1 agonist 54 | NTR1 ag conf 63
CCCCn1c(=O)c(C(=O)Nc2nnc(C(C)C)s2)c(O)c2ccccc21	none
CC(C)(C)n1cccc1/C=C1\C(=O)NC(=O)N(c2ccccc2)C1=O	none
O=C1CN(C(=O)COC(=O)Cc2ccccc2)c2ccccc2N1	none
C/C(=C\c1ccc(N(C)C)cc1)[N+](=O)[O-]	NTR1 agonist 53 | NTR1 ag conf 73
O=c1[nH]c2ccccc2n1C1CCN(CCCC(c2ccc(F)cc2)c2ccc(F)cc2)CC1	NTR1 agonist 43 | NTR1 ag conf inactive
O=C1NC(=O)C(Sc2ccccc2[N+](=O)[O-])C(=O)N1	APOBEC3G inh 46 | A3G conf 63 | UDG A3G counter inactive
Cc1cccc(N2C(=O)NC(=O)/C(=C\c3cccn3-c3ccc(Cl)cc3)C2=O)c1	NTR1 agonist 48 | NTR1 ag conf 82
CN1CCN(C(=O)O[C@H]2c3nccnc3C(=O)N2c2ccc(Cl)cn2)CC1	none
Nc1ccc(Cl)cc1C(=O)c1ccccc1	NTR1 agonist 100 | NTR1 ag conf inactive
COC(=O)c1ccc(NC(=O)CSc2nc3ccc(N4C(=O)C5C6C=CC(C6)C5C4=O)cc3s2)cc1 (configuration not stated)	NTR1 agonist 63 | NTR1 ag conf 56
